Screening results (PubChem)
GLD-1 RNA inh – GLD-1-TGE RNA interaction inhibition (C. elegans); 0.44% of 320,000 active; Q17339; inhibition, % at 5.96 µM; purified GLD-1 + fluorescein TGE RNA, fluorescence polarization;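 active = percent inhibition above a per-plate cutoff, the plate mean of test compounds plus 3 SD, cut at about 30% in these data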;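 also: 0% = DMSO wells with GLD-1 and probe and 100% = wells lacking GLD-1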
Target sequence (Q17339 whole entry, looked up): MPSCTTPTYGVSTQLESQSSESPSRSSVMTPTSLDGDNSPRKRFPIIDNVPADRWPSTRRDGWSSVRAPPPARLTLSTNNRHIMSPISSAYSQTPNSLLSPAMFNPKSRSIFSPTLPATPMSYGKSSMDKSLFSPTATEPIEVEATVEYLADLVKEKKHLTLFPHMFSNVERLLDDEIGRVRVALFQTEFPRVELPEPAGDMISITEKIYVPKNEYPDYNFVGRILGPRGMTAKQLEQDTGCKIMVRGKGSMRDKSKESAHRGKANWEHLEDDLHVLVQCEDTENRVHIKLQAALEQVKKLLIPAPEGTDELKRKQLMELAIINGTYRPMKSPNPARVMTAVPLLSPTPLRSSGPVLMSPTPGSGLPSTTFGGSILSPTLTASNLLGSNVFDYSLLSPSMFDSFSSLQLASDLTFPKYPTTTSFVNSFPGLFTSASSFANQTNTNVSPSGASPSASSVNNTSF
eLon inh – inhibits E. coli Lon protease; inhibition, % at 7.94 µM; purified E. coli Lon protease, fluorescence polarization; P0A9M0; AID 602123; 0.42% of 360,000 active; in the data active = inhibition above about 13%, passing the limit was not always enough;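 also: 0% = enzyme with probe and DMSO and 100% = no enzyme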
MCL1 BIM primary – MCL1-BIM-BH3 interaction inhibition (human); Q07820; GST-MCL1 / FITC-Bim-BH3 fluorescence polarization; inhibition, % at 10.9 µM; 0.68% of 320,000 active;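 active = inhibition above the mean inhibition of all tested compounds plus 3 SD, set per campaign, cut at about 40% in these data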;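 also: 0% = DMSO wells and 100% = unlabeled Bim-BH3 peptide control; higher means more loss of mP so more displacement of Bim peptide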
MEX-5 binding – C. elegans MEX-5 TCR-2 RNA binding activity | MEX-5/FITC-TCR2 RNA binding, fluorescence polarization; stronger effect = lower value | activity score (negative = inhibition of binding), % at 10 µM | 0.38% of 300,000 active | AID 1832;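 active = inhibition past about -25% in most replicates, and total fluorescence under double the plate's negative control median, limit read from the data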;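 also: 0% = DMSO and -100% = 5 µM competing unlabeled TCR2 RNA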
EBV gp42 block – blocks Epstein-Barr virus glycoprotein 42 binding. Q1HVG2. Fluorescence polarization binding assay, mP read-out. inhibition, % (tested at 21.74 µM). 0.42% of 220,000 active. AID 1085; in the data active = inhibition above about 50%
Bcl-xL primary – blocks human Bcl-xL binding to Bim BH3 peptide; 0.7% of 320,000 active; inhibition, % at 10.9 µM; GST-Bcl-xL / FITC-Bim BH3 peptide fluorescence polarization;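 active = inhibition above the mean of all tested compounds plus 3 SD, cutoff set per campaign, cut at about 30% in these data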;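 also: 0% = DMSO wells and 100% = unlabeled Bim-BH3 peptide competitor; inhibitors lower millipolarization by displacing the labeled peptide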
eLon confirm – E. coli Lon inhibition confirmation | purified E. coli Lon, fluorescence polarization | shares compounds with eLon inh | 31% of 1,400 active | inhibition, % at 7.94 µM; in the data active = inhibition above about 16%;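 also: 0% = enzyme with probe and DMSO and 100% = no enzyme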
Starred values were filed as active, the others as inactive; . = no result shown; ! = not active in a repeat. An excerpt weighted towards active compounds, which were near 1.5% of everything screened.

SMILES	GLD-1 RNA inh	eLon inh	MCL1 BIM primary	MEX-5 binding	EBV gp42 block	Bcl-xL primary	eLon confirm
CN1c2ccccc2C(C)(C)[C@]12C=Cc1cc(O)ccc1O2	26	-24	15	1	-12	13	.
COc1ccc2nc(SCC(=O)N3CCCCCC3)c(C#N)cc2c1	4	-6	-3	5	-17	5	.
Oc1ccc(NC(=S)N=Nc2c(O)[nH]c3ccccc23)cc1	0	18*	19	-26*	2	24	21*
CCN(C(=O)CSc1nnc(C2CC2)n1-c1ccccc1)C1CCS(=O)(=O)C1 (centres undefined)	3	-4	-2	.	.	0	.
COC(=O)c1ccccc1NC(=S)NC(=O)c1ccccc1	0	16*	9	0	-6	-4	10
CCC(=O)N1CCc2cc(S(=O)(=O)CCC(=O)Nc3ccc(OC)c(OC)c3)ccc21	3	-1	8	-1	-17	7	.
O=C(Cn1ccc2ccccc2c1=O)NCC(=O)N1CCN(c2ccc(F)cc2)CC1	-4	23*	8	-2	.	9	2
CCOc1c2ccccc2nn1CCO	9	29*	-1	.	.	0	-77
Cc1ccc(C(O)c2ncc(-c3cccc(C(F)(F)F)c3)[nH]2)cc1 (centres undefined)	.	15*	.	.	.	.	2
CC(=O)c1ccc(NC(=O)[C@@H]2CCCN2C2=NS(=O)(=O)c3ccccc32)cc1	5	0	-4	.	.	2	.
CCOc1ccc(N2CC(C(=O)NCCCc3ccccc3)CC2=O)cc1 (centres undefined)	6	-8	-11	.	.	-5	.
O=C1CC(=O)CC(c2ccccc2Cl)C1	-2	30*	2	1	-14	2	2
Cc1onc(-c2ccccc2)c1C(=O)NC1CCC(C)CC1 (centres undefined)	0	-8	-1	.	.	1	.
COc1cc(/C=N/NC(=O)C2C3CCCCC32C)cc(Br)c1O (centres undefined)	-6	-3	2	1	22	5	.
CCOc1ccccc1N1CCN(Cc2ccc(Br)s2)CC1	9	28*	-1	2	-23	1	11
CN(C)c1cccc(C(=O)NCc2ccccc2Cl)c1	4	68*	-2	2	-5	3	-2
CCOc1ccc(OCCC(=O)OCC(=O)N2CCN(S(=O)(=O)c3ccc(C)cc3C)CC2)cc1	.	20*	.	.	.	.	3
COc1ccc(NC(=O)C[C@H]2C(=O)N(C3CCCCC3)C[C@@H]2c2ccccc2)cc1	.	1	.	.	.	.	.
COC(=O)Nc1ccc2c(c1)OCO2	-2	-1	3	-1	-9	6	.
Cc1cnc(C(=O)OCc2cc(=O)n3c(C)cccc3n2)cn1	9	1	.	.	.	.	.
Cc1ccc(SCCC(=O)Nc2ccccc2C(=O)NC(C)C)cc1	4	69*	7	-1	4	8	15
CCN1CCN(Cc2ccc(NC(=O)c3ccc(C)c(NC(=O)c4cccc5[nH]ccc45)c3)cc2C(F)(F)F)CC1	1	13*!	1	-1	-11	0	8
OC(CN1CCCCC1)c1ccc(Br)cc1 (centres undefined)	.	10	.	.	.	.	.
Cn1ccc2c(N3CCCC3)cc3c(c21)C1CCC3O1 (centres undefined)	.	30*	.	.	.	.	2
O=C(NCc1cccnc1)c1cc(C2CCCCN2S(=O)(=O)c2cccc3cccnc23)on1 (centres undefined)	.	-6	.	.	.	.	.
CCOc1ccc(C(=O)Nc2ccccc2N2CCOCC2)cc1	7	0	2	1	-16	7	.
O=C(CCS(=O)(=O)Cc1ccccc1F)N1CCc2ccccc2C1	-1	18*	6	-1	-8	8	-17
CCC(=O)Nc1ccc(C(=O)NNC(=O)CCCCC(=O)NNC(=O)c2ccc(NC(=O)CC)cc2)cc1	.	-11	.	.	.	.	.
